Compound activity from PubChem BioAssay.
ERG Ets-DNA blk: ERG Ets/DNA interaction inhibition; P11308; fluorescence polarization, His-ERG Ets domain / labelled DNA; Potency, µM (doses to about 76.9 µM), inactives show at the top dose FP activity, negative = inhibition, most hits filed as inhibitors; hit rate 0.028% among 370,000; active = well fitted inhibition curve with a large enough effect in the polarisation, with a control signal flat; inconclusive = small, poorly fitted or top-dose-only effect, or effect the other way, or a change in a side signal; inactive = no such curve, though single readings can be large or run the other way; the % refers to the polarisation;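 also: polarization taken with two DNA probes labelled with fluorescein and Texas red; potency is read from the fitted curve at half-maximal effect; % of control where 0% means no effect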
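His-tagged ERG Ets domain (1 uM in the protein solution; 300mM KCl, 50mM Tris-HCl, 1mM EDTA, 1mM DTT, pH 7.5) received compound, then a probe mix of 5 nM fluorescein-DNA and 100nM Texas-615-DNA. Fluorescence polarization was read for both dyes.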
Giardia killer: kills Giardia lamblia; hit rate 0.15% among 340,000; Giardia lamblia trophozoite viability; activity change, % at 7.66 µM, hits read low; in the data active = activity change below about -80%; inconclusive = between about -30% and that limit;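 also: parasites exposed to compound for two days anaerobically before the ATP read; % is scaled to controls: 0 for no effect and ±100 for the full control effect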
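Anaerobic 48 hrs incubation at 37 deg C of 100 trophozoites/well with test compounds; ATPLite 1-Step luminescence, 15-30 min RT, reports cellular ATP as viability.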
Gal4-VP16 FLuc: inhibits Gal4-VP16 luciferase reporter, ROR gamma counter-screen; Drosophila S2 Gal4-VP16 UAS-luciferase, luminescence, 20 h; Potency, µM (series often up to 53.6 µM), for the others: at the top dose activity, negative = inhibition, hits mostly inhibitors; hit rate 3.5% among 310,000; AID 2546;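 also: Gal4-VP16 expression switched on by copper sulfate through the metallothionein promoter; potency is read from the fitted curve at half-maximal effect; % is scaled to controls: 0 for no effect and ±100 for the full control effect; nearly all actives have a fitted effect of over 50% in size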
a7 integrin act: integrin-mediated muscular dystrophy alleviation activation | alpha7betagal myoblasts, beta-gal FDG fluorescence, 48 h | Potency, µM (titrated, usually from 38.3 µM), inactives show at the highest dose activation, hits mostly activators | hit rate 0.064% among 350,000 | AID 624291;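 also: potency is read from the fitted curve at half-maximal effect; 100% = response of the positive control SU9516; nearly all actives have a fitted effect of over 60% in size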
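Alpha7betagal+/- myoblasts (passage 13) were plated 16-24 hr, then exposed to compounds (1:260 dilution of DMSO stock) for 48 hours at 37C. After MPER lysis, β-galactosidase reporter activity was read as FDG fluorescence (ex 480/em 540) after 30 minutes.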
RORg inh: ROR gamma (mouse) transcription inhibition; P51450; Drosophila S2 Gal4-RORgamma UAS-luciferase reporter, 20 h; Potency, µM (highest dose often 53.6 µM), for the others: top-dose activity change, negative = inhibition, most hits filed as inhibitors; hit rate 5.4% among 310,000; AID 2551; also: potency is read from the fitted curve at half-maximal effect; % is scaled to controls: 0 for no effect and ±100 for the full control effect; nearly all actives have a fitted effect of over 60% in size
Target sequence (P51450 whole entry, looked up, the tested form may be a part): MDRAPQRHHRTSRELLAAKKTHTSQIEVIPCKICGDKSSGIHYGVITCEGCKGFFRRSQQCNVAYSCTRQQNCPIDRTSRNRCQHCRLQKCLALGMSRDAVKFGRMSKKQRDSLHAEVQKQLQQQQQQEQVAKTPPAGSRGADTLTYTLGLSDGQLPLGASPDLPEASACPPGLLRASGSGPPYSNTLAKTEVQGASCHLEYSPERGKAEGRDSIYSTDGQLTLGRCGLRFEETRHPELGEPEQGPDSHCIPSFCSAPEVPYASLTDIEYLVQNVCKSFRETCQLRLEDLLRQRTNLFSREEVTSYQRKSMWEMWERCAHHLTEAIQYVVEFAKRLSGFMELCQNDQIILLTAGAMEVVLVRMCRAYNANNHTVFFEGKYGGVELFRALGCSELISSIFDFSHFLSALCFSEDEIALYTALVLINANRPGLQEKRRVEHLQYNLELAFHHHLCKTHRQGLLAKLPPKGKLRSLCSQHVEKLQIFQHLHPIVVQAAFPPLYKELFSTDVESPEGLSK
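Read-out: Photinus luciferase luminescence; inhibitors lower reporter signal. Insect Schneider cells with Gal4-ROR gamma fusion under metallothionein promoter, UAS reporter; 700 uM final copper sulfate induction, 20 hr, ambient temperature.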
The depositor's hits bear a star; ? = inconclusive; · = not tested or not shown; [ ] = another dose, or the depositor's remark. The entries come from a sample that favours hits as a whole. Unless noted, calls follow the shape of the dose curve; as a rule, active = well fitted curve in the direction sought with a large enough effect; inconclusive = small, poorly fitted or top-dose-only effect, or another doubt; inactive = no such curve, though single readings can be large; an effect the other way counts as inactive or inconclusive.

SMILES	ERG Ets-DNA blk	Giardia killer	Gal4-VP16 FLuc	a7 integrin act	RORg inh
CCCCN(C(=O)c1ccc(NC2CC2)c([N+](=O)[O-])c1)c1c(N)n(CCCC)c(=O)[nH]c1=O	0%	3	·	-10%	·
Cc1ccc(Cl)cc1N1CCN(Cc2nc3ccsc3c(=O)[nH]2)CC1	3%	-10	?	5%	11µM*
CCOc1ccc(CC2S/C(=N/N=C/c3ccco3)NC2=O)cc1 (centres undefined)	5%	-21	-12%	-32%	?
O=C(c1ccc(Cl)cc1)N1CCC(C(=O)N2CCCc3ccccc32)CC1	-3%	11	5%	19%	5%
Cc1ccc(CNc2ncnc(N)c2[N+](=O)[O-])cc1	-5%	18	-15%	10µM*	-19%
CC(=O)Oc1ccc(C(=O)NCc2ccco2)cc1	-4%	-12	2%	-2%	1%
CCc1ccc(-n2nnc(-c3nc(-c4cccs4)no3)c2N)cc1	-3%	·	·	·	·
COC(CN1C(=O)C(=O)/C(=C(/O)c2ccccc2)C1c1ccccn1)OC (centres undefined)	9%	0	-12%	-15%	9%
O=C(/C=C/c1ccc(Cl)cc1)c1cccnc1	-2%	6	20µM*	-45%	?
CC1Cc2ccccc2N1C(=O)CO/N=C/c1ccc(OC(F)F)cc1 (centres undefined)	-1%	11	-5%	22%	16%
CC(C)c1ccc(NC(=S)N2CCN(Cc3ccccc3)CC2)cc1	13%	-11	?	-6%	7.9µM*
CCCc1ccc2oc(C(=O)N(Cc3nccn3C)C(C)C)c(C)c2c1	-6%	19	-3%	-22%	11µM*
Cc1ccc(NC2(c3nnnn3-c3c(C)cccc3C)CCCCC2)cc1	-10%	-26	?	-2%	-31%
CCOc1ccc(NC(=O)CN(c2ccc(C)cc2)S(=O)(=O)c2cccs2)cc1	-4%	·	·	·	·
CCc1ccccc1NC(=S)N(Cc1cccs1)C1CCCC1	-14%	-6	15%[10 µM]	13%	11µM*
C=CCOc1c(Br)cc(/C=N/NC(=O)Cc2ccc(C(F)(F)F)cc2[N+](=O)[O-])cc1OC	13%	-10	18µM*	-6%	?
CN(C)S(=O)(=O)c1cccc(NC(=S)N/N=C/c2ccc(O)c(O)c2O)c1	-1%	0	-20%	-39%	?
N#Cc1ccccc1NC(=O)CN(Cc1ccccc1)Cc1ccccc1	12%	30	15%	-7%	4%
CCS(=O)(=O)c1cccc(C(=O)N2CCN(c3nc4c(C)ccc(Cl)c4s3)CC2)c1	-3%	32	·	·	·
Cc1cc(NC(=O)c2ccc(Cl)cc2Cl)no1	-4%	-19	-14%	1.4µM*	30%[1.91 µM]
Fc1ccc(/C=N\Nc2cccc(F)c2)cc1	9%	1	2%	3%	-32%
CN1CCN(C(=S)NC(CC(=O)c2ccccc2)c2ccccc2)CC1 (centres undefined)	-6%	3	6%	12%	-16%
CCOC(=O)c1ccc(NC(=O)c2nc[nH]c2C(=O)NC)cc1	-4%	8	-28%	8%	10µM*
COC(=O)c1ccccc1NC(=O)CSc1nc2sc3c(c2c(=O)[nH]1)CCCC3	5%	-2	·	·	·
O=C1CSC(=NC2CCCCC2)N1	7%	-1	?	-28%	?
SMILES	ERG Ets-DNA blk	Giardia killer	Gal4-VP16 FLuc	a7 integrin act	RORg inh
CCCN(CCC)S(=O)(=O)c1ccc(C(=O)Nc2nnc(-c3cc(OC)cc(OC)c3)o2)cc1	-3%	-19	0.28µM*	-8%	0.16µM*
Cc1n[nH]c(C)c1CCCCOc1ccccc1	14%	14	?	-32%	16µM*
COc1cccc(-n2nnnc2S(C)(=O)=O)c1	-1%	4	5µM*	-18%	3.2µM*
O=C(CNC(=O)c1ccccc1Cl)c1ccccc1	80%	?	-25%	?	8.9µM*
C=CCN1/C(=C(\C#N)C2=NS(=O)(=O)c3ccccc32)N(C)c2ccccc21	-3%	-5	?	6%	11µM*
Cc1cc(C)n(CCC(=O)N/N=C/c2c(O)ccc3ccccc23)n1	9%	22	?	-3%	1.1µM*
COc1ccc(-c2cn(-c3ccc(C)c(C)c3)c(=S)[nH]2)cc1OC	10%	-21	13µM*	3%	?
Cc1ccc(OCC(=O)c2cc(C)c(C)cc2C)c([N+](=O)[O-])n1	-2%	-10	?	-45%	11µM*
CCCc1cc(=O)[nH]c(SCC(=O)Nc2sc3c(c2C#N)CCC(C)C3)n1 (centres undefined)	-2%	-18	3%	-12%	14%
CC1=NN(C(N)=S)C(=O)C1N=Nc1ccc(O)cc1 (centres undefined)	-1%	-5	?	-28%	4µM*
COCc1nnc(NC(=O)c2ccc(S(=O)(=O)N3CCCC3)cc2)o1	-16%	3	11µM*	1%	4.5µM*
CC(C)N(CCC(=O)c1ccc2ccccc2c1)Cc1ccccc1	-8%	1	2.5µM*	·	2.8µM*
CCOc1ccc(NC(=S)NC(=O)/C=C/c2ccco2)cc1	7%	9	5.6µM*	-20%	4µM*
CC1CCN(C(=O)C(=O)c2cn(CC(=O)N3CCCC3)c3ccccc23)CC1	0%	8	-2%	-23%	-8%
COC(=O)c1cc(N2C(=O)C3C(C2=O)C2(C)C=CC3(C)O2)ccc1Cl (centres undefined)	·	·	5.6µM*	·	3.5µM*
Cn1c(=O)oc2cc(S(=O)(=O)N3CCCC(C(=O)N4CCN(c5cccc(Cl)c5)CC4)C3)ccc21 (centres undefined)	-12%	·	·	·	·
O=C(Nc1cc(Cl)ccc1N1CCOCC1)C1=COCCO1	8%	6	·	26%	·
C#CC(=O)N(c1cccc(OC)c1)C(C(=O)NC1CCCC1)c1cccs1 (centres undefined)	·	3	5µM*	-77%	1.6µM*
CC(=O)N1c2ccc(S(=O)(=O)N3CCC(C(=O)Nc4cccc(C)c4)CC3)cc2CC1C (centres undefined)	4%	-15	?	-54%	43%
N=c1ccn(Cc2ccc(Cl)cc2)cc1	-2%	-2	-15%	-39%	-35%
Cc1oc(-c2cccc(C(F)(F)F)c2)nc1CN1CCOCC1	5%	15	5µM*	0%	0.79µM*
O=S(=O)(c1cccc(C(F)(F)F)c1)N1CCN(c2nc(-c3ccccc3)nc3ccccc23)CC1	·	-7	·	·	·
COCCNC(=O)C1CCCN(S(=O)(=O)c2ccc3c(c2)CC(C)N3C(=O)C2CC2)C1 (centres undefined)	-7%	28	-1%	16%	-3%
FC(F)(F)c1cccc(NC(=S)Nc2ccc(Cl)c(Cl)c2)c1	-2%	-1	?	25%	?
COc1ncccc1C(=O)N1CCCC(C(=O)Nc2cccc(-c3ccc(F)cc3)c2)C1 (centres undefined)	·	·	·	-3%	·
COc1ccc(C(=O)NN(C)c2nc(C(F)(F)F)nc3ccccc23)cc1	6%	26	?	?	3.2µM*
